Measurements reported in PubChem BioAssay (NCI).
About 83,000 compounds went through this panel and 20% of them were active in at least one assay; those are over-represented in the sample as a whole.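 Activity criterion: percent growth below 10, measured after cells in 96-well plates were exposed to a single compound concentration for 48 hours.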 Calls of active or inactive are those of the source.

Legend:
Test in all cases: NCI-60 one-dose screen, 48 h (100 = growth as untreated, 0 = no growth, -100 = all killed)
Details in all cases: 10 µM unless noted
[1] = test system: DU-145 prostate
[2] = test system: K-562 leukemia
[3] = test system: MALME-3M melanoma
[4] = test system: MDA-MB-231 breast
[5] = test system: RXF 393 renal
[6] = test system: SF-268 CNS
[7] = test system: SF-295 CNS
[8] = test system: SF-539 CNS
[9] = test system: UACC-257 melanoma
[10] = test system: M14 melanoma
[11] = test system: HCT-15 colon
[12] = test system: HT29 colon
[13] = test system: SNB-75 CNS
[14] = test system: SNB-19 CNS
[15] = test system: PC-3 prostate
[16] = test system: SK-MEL-5 melanoma
[17] = test system: UACC-62 melanoma
[18] = test system: LOX IMVI melanoma
[19] = test system: SK-MEL-28 melanoma
[20] = test system: U251 CNS

Measured: growth

COC1(OC)C2(Cl)C=C(c3ccccc3)C1(Cl)C(Cl)=C2Cl (centres undefined)
inactive: [1] 113% | [2] 88.8% | [3] 97.9% | [4] 110% | [5] 104% | [6] 101% | [7] 93.9% | [8] 91.5% | [9] 90.1% | [10] 97.2% | [11] 119% | [12] 83.5% | [13] 67% | [14] 102% | [15] 86.2% | [16] 104% | [17] 96.6% | [18] 90% | [19] 102%

Cc1nc2cc(Nc3nc(N4CCCCC4)nc(N4CCOCC4)n3)ccc2n1Cc1ccccc1
inactive: [2] 84.3% | [6] 69% | [7] 78.9% | [8] 81.6% | [9] 60.4% | [10] 48.4% | [11] 21.3% | [14] 65.3% | [15] 47.1% | [16] 54.9% | [17] 32.1%
active: [1] 5.36% | [3] -3.76% | [4] 9.6% | [5] -5.84% | [12] -8.67% | [13] -12.7% | [18] 1.44%

O=C(CCCCCCC(=O)Nc1ccc2c(c1)/C(=C/c1ccc[nH]1)C(=O)N2)NO
active: [1] 4.55% | [4] 1.47% | [5] -30.8% | [6] -13% | [7] 6.46% | [9] 9.98% | [10] 3.6% | [12] 8.62% | [20] -9.13% | [16] -75% | [18] -69.8%
inactive: [2] 11.6% | [3] 36.5% | [8] 23% | [11] 41.5% | [13] 53% | [14] 16.3% | [19] 14.6%

COc1ccc(-n2ncc3c4nc(OC)c(S(=O)(=O)c5ccccc5)cc4ccc32)cc1
inactive: [1] 73% | [2] 119% | [3] 56.9% | [4] 75.6% | [5] 35.1% | [6] 50.9% | [7] 84% | [8] 30.7% | [9] 76.9% | [10] 85% | [11] 77.6% | [12] 70.3% | [14] 64.9% | [15] 79.4% | [16] 90.4% | [17] 59.9% | [18] 86.1% | [19] 71.6%
active: [13] 6.98%

Cc1nc2cc(Nc3nc(NCCN)nc(Nc4ccc(F)cc4)n3)ccc2n1Cc1ccccc1
active: [2] -36.8%
inactive: [1] 82.2% | [3] 93.5% | [4] 60.4% | [5] 72% | [6] 71.8% | [7] 79.8% | [8] 96% | [9] 90.5% | [10] 81.6% | [11] 100% | [12] 35.1% | [13] 84.2% | [14] 91.6% | [20] 77.4% | [16] 86.6% | [18] 58.2% | [19] 107%

Cc1nn(CC(=O)O)c2c1C(=O)CC(C)(C)C2
inactive: [1] 118% | [2] 123% | [3] 118% | [4] 114% | [5] 117% | [6] 103% | [7] 102% | [8] 102% | [9] 96.9% | [10] 93.2% | [11] 102% | [12] 108% | [13] 86.8% | [14] 103% | [15] 102% | [16] 115% | [17] 91% | [18] 107% | [19] 105%

O=C(N/N=C(\CS(=O)(=O)c1ccccc1)c1cc2ccccc2oc1=O)c1ccccc1
inactive: [1] 111% | [2] 109% | [3] 110% | [4] 99.4% | [5] 132% | [6] 99.2% | [7] 101% | [8] 103% | [9] 94.6% | [10] 110% | [11] 107% | [12] 108% | [13] 93.2% | [14] 99.8% | [15] 98.3% | [16] 105% | [17] 97.9% | [18] 96.6% | [19] 107%

CCOC(=O)c1cc2c(n(C)c1=O)-c1cnn(-c3ccc(OC)cc3)c1CC2
inactive: [1] 117% | [2] 104% | [3] 95.1% | [4] 97.9% | [5] 102% | [6] 99.8% | [7] 91.7% | [8] 90.1% | [9] 93.6% | [10] 106% | [11] 89% | [12] 95.6% | [13] 90.5% | [14] 96.6% | [15] 98.5% | [16] 98% | [17] 91.1% | [18] 93.9% | [19] 96.6%
